Compound activity from PubChem BioAssay.
GLP1R ag = activates the human GLP-1 receptor. HEK293 GLP-1R CRE-luciferase, luminescence, 4-6 h; cells express a hypersensitive GLP-1R form. Potency, µM (doses to about 45.6 µM), usual class: activators. 380,000 tested, 0.007% active
PTHR1 agonist = activates the human parathyroid hormone receptor PTHR1 | Potency, µM (doses to about 115 µM), hits mostly activators | HEK293 GP2 PTHR1 cells, GloSensor cAMP luminescence, 1 h | Q03431 | 410,000 tested, 0.075% active; further: nearly all actives have a fitted effect of over 55% in size
Target sequence (Q03431 whole entry, looked up): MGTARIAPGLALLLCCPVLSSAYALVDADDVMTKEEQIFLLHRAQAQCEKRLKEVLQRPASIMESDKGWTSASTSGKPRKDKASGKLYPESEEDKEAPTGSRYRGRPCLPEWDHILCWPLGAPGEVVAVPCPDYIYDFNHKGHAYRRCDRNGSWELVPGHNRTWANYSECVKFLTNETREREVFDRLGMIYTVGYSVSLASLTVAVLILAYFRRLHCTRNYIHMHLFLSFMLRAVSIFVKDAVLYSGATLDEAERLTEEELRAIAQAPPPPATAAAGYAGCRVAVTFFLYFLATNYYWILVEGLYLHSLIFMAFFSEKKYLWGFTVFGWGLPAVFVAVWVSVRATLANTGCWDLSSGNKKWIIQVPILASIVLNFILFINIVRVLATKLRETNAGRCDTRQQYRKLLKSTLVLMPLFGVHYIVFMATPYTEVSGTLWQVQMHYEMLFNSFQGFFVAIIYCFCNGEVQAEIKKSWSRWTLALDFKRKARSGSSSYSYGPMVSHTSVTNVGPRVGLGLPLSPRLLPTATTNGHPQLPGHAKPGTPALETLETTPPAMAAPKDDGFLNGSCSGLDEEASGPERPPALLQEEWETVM
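HEK-293-derived GP2 cells expressing PTHR1 and a GloSensor cAMP reporter, 3,000/well, plated overnight, given luciferin plus IBMX (each 0.5 mM as added) for 1 h at 37 °C, then compound for 1 h at 37 °C. Luminescence was read after 15 min at room temperature.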
GLP-1R inv ag = inverse agonists of human GLP-1 receptor | HEK293 GLP-1R CRE-luciferase, luminescence, 24 h; GLP-1R form is constitutively active | P43220 | 410,000 tested, 1.6% active | Potency, µM (series often up to 38.3 µM), actives largely listed as inhibitors; further: nearly all actives have a fitted effect of over 55% in size
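Seeding at 200 cells/uL, 12 h culture, 24 hr compound treatment, then luciferase reagent and a luminescence read; cells are HEK293 stably expressing a constitutively active GLP-1R plus cAMP-responsive luciferase.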
HEK293 tox = cytotoxicity counter-screen for GLP-1 receptor inverse agonists. HEK293 cAMP-luciferase reporter cells, luminescence, 24 h. Potency, µM (top dose mostly 38.3 µM), actives largely listed as inhibitors. 410,000 tested, 0.13% active. AID 624418;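 further: loss of luciferase light is scored as toxicity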
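To flag toxic compounds, the library was rerun on cells for 24 hr at 37 deg C and 5% CO2. Viability-linked luminescence was captured 12 min after adding luciferase detection reagent.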
Each line names hits and unclear results; the compound was inactive in the other large screens; ! = repeats disagree. In the library only some 1.7% were active in any assay of this set; here they are far more common. The call rests on the fitted dose curve; in most records, active means well fitted curve in the direction sought with a large enough effect; inconclusive means small, poorly fitted or top-dose-only effect, or another doubt; inactive means no such curve, though single readings can be large; an effect the other way counts as inactive or inconclusive.

O=c1c2ccccc2nc(SCc2nc(-c3ccccc3)no2)n1-c1ccc(F)cc1	GLP-1R inv ag 3.5µM
Cc1ccc2[nH]cc(C(c3ccccc3)c3cccs3)c2c1 (configuration not stated)	GLP-1R inv ag 10µM (no result: GLP1R ag)
O=C(c1cc2ccc3cccnc3c2[nH]1)N1CCN(c2ccc(Cl)cc2)CC1	none (no result: GLP1R ag)
O=C(c1ccc(Cl)cc1)c1c[nH]c(C(=O)NNc2ccccc2)c1	GLP-1R inv ag 2µM, HEK293 tox inconclusive
Cc1ccc(C(=O)N2c3ccc(C)cc3C(C)(c3ccccc3)CC2(C)C)cc1 (configuration not stated)	GLP-1R inv ag inconclusive (no result: GLP1R ag)
Cc1ccc(OC(C)C(=O)N2CCN(CCc3ccccn3)CC2)cc1C (configuration not stated)	none (no result: GLP1R ag)
COC(=O)C1=C(C)N(Cc2ccc(C)cc2)C(=O)/C1=C\c1cc(OC)c(OC)c(OC)c1	GLP-1R inv ag 4.5µM
O=C(CCCSc1nnc(-c2cccs2)n1CC1CCCO1)c1ccccc1 (configuration not stated)	GLP-1R inv ag 7.94µM
CCOC(=O)c1c(C)n(C)c2ccc(OCC(O)CN3CCN(C)CC3)cc12 (configuration not stated)	none
O=C(NN=Cc1c(O)ccc2ccccc12)C1CC1	GLP-1R inv ag inconclusive
O=C(NC1CCN(Cc2ccccc2)CC1)c1cccc(S(=O)(=O)Nc2ccc(F)cc2)c1	GLP-1R inv ag 7.1µM, HEK293 tox 11µM
Cc1ccccc1NC(=O)OCc1cccnc1Sc1ccc(Cl)cc1	none
Cc1nnsc1-c1nc2ccccc2n1C(CCc1ccccc1)c1nc2ccccc2[nH]1 (configuration not stated)	GLP-1R inv ag 11µM (no result: GLP1R ag)
COCCn1c(COc2ccc(C)cc2)nc2ccccc21	GLP-1R inv ag inconclusive
C=CCN(c1ccccc1)S(=O)(=O)c1cccc(C(=O)NC2CCN(Cc3ccccc3)CC2)c1	GLP-1R inv ag 13µM, HEK293 tox inconclusive
Cn1c(NCc2cccnc2)nc2cc(-c3cccc(C(F)(F)F)c3)sc2c1=O	none
COc1ccc(-c2n[nH]c(C)c2-c2cscn2)c(O)c1	none
CC1CCN(CC(=O)Nc2nc(-c3ccccc3)cs2)CC1	GLP-1R inv ag 5.62µM
CCCCCCCn1c(=O)c(C(=O)OC)c(N)c2ccccc21	GLP-1R inv ag 11µM
Cc1ccc(C)c(OCc2cc(C(=O)NC3CCN(Cc4ccccc4)CC3)no2)c1	GLP-1R inv ag 2.2µM
Cc1cccc(C(=O)Nc2ccc(NC(=O)c3cccc(C)c3)cc2)c1	none
COc1ccc(Cl)cc1NC(=O)CN(C)C(=O)c1ccc(C)s1	GLP-1R inv ag 5.62µM
O=C(O)c1cccnc1Sc1ccc(Cl)cc1	PTHR1 agonist 50µM
O=C(Nc1ccc(C(=O)N2CCC(O)(c3ccc(Cl)c(C(F)(F)F)c3)CC2)cc1)c1ccc(Br)o1	GLP-1R inv ag 10µM
CC(C)NC(=O)Nc1ccc2c(c1)C(=O)N([C@H](C)CO)C[C@H](C)[C@@H](CN(C)Cc1ccc(C(F)(F)F)cc1)OCCCC[C@H](C)O2	GLP-1R inv ag 10µM
c1ccc(-c2cc3ccccc3nc2N2CCCC2)cc1	GLP-1R inv ag 2.5µM
[O-]/C(=C(\C(=S)Nc1ccc(SC(F)F)cc1)[n+]1ccccc1)c1ccc(Cl)cc1Cl	GLP-1R inv ag 1.1µM
CC1CN(C)C(C)CC1OC(=O)C(c1ccccc1)c1ccccc1 (configuration not stated)	GLP-1R inv ag inconclusive
C=CCN=c1scc(-c2ccc(F)cc2)n1/N=C/c1ccccn1	GLP1R ag inconclusive, GLP-1R inv ag inconclusive
CC(=O)c1ccc(C(=O)N2CCC(n3nccc3NC(=O)C3CC3)CC2)cc1	none
CN(C)CCNC(=O)c1cccc2ccc(-c3ccc(-c4ccccc4)cc3)nc12	GLP-1R inv ag inconclusive, HEK293 tox inconclusive
OCCN1CCN(CC/C=C2/c3ccccc3CSc3ccccc32)CC1	GLP-1R inv ag 8.9µM, HEK293 tox inconclusive
Cc1ccc(NC(=O)C2CC(=O)N(c3ccc4c5c(cccc35)CC4)C2)cc1 (configuration not stated)	GLP-1R inv ag 10µM
O=C1C=CC2(O[C@H](c3ccccc3)[C@@H](c3ccccc3)O2)[C@H](Sc2ccccc2O)C1	GLP-1R inv ag inconclusive, HEK293 tox 4.47µM
COc1ccccc1N1CCN(Cc2ccc(OC)c(OC)c2OC)CC1	HEK293 tox inconclusive
O=C(Cn1c2c(c(-c3ccccc3)cc1=O)CCCC2)N1CCCCCC1	GLP-1R inv ag 12.6µM
COc1ccc([C@H]2CC(=O)C=C(c3ccc(Cl)c(F)c3)C2)cc1	GLP-1R inv ag inconclusive
Cc1cccc(NC(=O)c2ccc3c(c2)OCCO3)c1	GLP-1R inv ag 11.2µM
Cc1ccc(OCc2nc3ccccc3n2Cc2ccccc2Cl)cc1	GLP-1R inv ag 13µM
CCCn1c(SCC(=O)Nc2ccccc2-c2ccccc2)nnc1-c1ccoc1C	GLP-1R inv ag 11.2µM
Cc1ccc(Cl)cc1NC(=O)CSc1nc2c(c(=O)[nH]1)CN(Cc1ccccc1)CC2	none (no result: GLP1R ag)
Nc1nc(-c2cccc(Br)c2)cs1	PTHR1 agonist 5.6µM
COc1cc(/C=N/Nc2ccccc2C(F)(F)F)ccc1O	GLP-1R inv ag inconclusive
C[C@H](CO)N1C[C@H](C)[C@@H](CN(C)Cc2ccc(Cl)c(Cl)c2)Oc2c(NS(=O)(=O)c3ccc(F)cc3)cccc2C1=O	GLP-1R inv ag 11µM, HEK293 tox inconclusive
CC(=O)c1ccc(NC(=O)COC(=O)c2ccccc2N=Nc2ccc(N(C)C)cc2)cc1	HEK293 tox 10µM
CCN1CCN(c2cc(-c3ccc(F)cc3)c3c(n2)CCCCCC3)CC1	none (no result: PTHR1 agonist, GLP-1R inv ag, HEK293 tox)
Cc1cccc(Nc2nnc(SCC(=O)NC3CCCc4ccccc43)s2)c1C (configuration not stated)	GLP-1R inv ag 8.9µM
CCCc1nc2ccccc2c(C(=O)OCC(=O)N2CCc3ccccc32)c1CC	GLP-1R inv ag 2.8µM
CCN(CC)S(=O)(=O)c1cc(NC(=O)C2CC(=O)N(Cc3ccccc3)C2)ccc1Cl (configuration not stated)	GLP-1R inv ag 10µM
COc1ccc(-c2cccc(NS(=O)(=O)c3cc(C)ccc3OC)c2)nn1	none (no result: GLP1R ag)
Cc1ccccc1C(=O)Nc1cccc(NC(=O)c2ccc(C(C)(C)C)cc2)c1	GLP-1R inv ag 7.9µM (no result: GLP1R ag)
O=C(NCCc1ccccc1)c1ccc(Nc2nc3ccccc3n3nnnc23)cc1	none (no result: GLP1R ag)
COc1ccccc1C(c1nnnn1CCc1ccccc1)N1CCCCCC1 (configuration not stated)	GLP-1R inv ag 11µM
CC(C)c1ccc(NC(=O)c2cc(S(=O)(=O)NC3CCCCC3)ccc2F)cc1	GLP-1R inv ag inconclusive (no result: GLP1R ag)
Cc1ccc(S(=O)(=O)/N=C2\C=C(Nc3cccc(C(=O)O)c3)C(=O)c3ccccc32)cc1	HEK293 tox inconclusive
Cc1ccc(NC(=S)NC(=O)c2c(-c3ccccc3Cl)noc2C)cc1	none
